# Inconclusive results are not listed. Calls of active or inactive are those of the source. The call rests on the fitted dose curve.
# Test: Confirmation and Secondary Assays for Modulators of Hemoglobin Beta Chain Splicing at IVS2 654 and 705 loci
# Conditions: HeLa beta-globin IVS2-654 splicing GFP reporter, 48 h
# Excerpt: NIH Chemical Genomics Center [NCGC]
# NIH Molecular Libraries Screening Centers Network [MLSCN]
# PI Name: Dr. Ryszard Kole
# Modulation of Alternative Splicing as Therapy
# Abnormal splicing is associated with a number of diseases, including cancer and genetic diseases such as cystic fibrosis, muscular dystrophy and beta-thalassemia. Alteration of disease associated splicing patterns provides a promising target for treatment. […] Mutations in the second intron of the b-globin gene at positions 654 or 705 are clinically relevant and cause mis-splicing which results in an out of frame gene product.
# EGFP-654 HeLa Cells as screen system.
# (§1) HeLa cell lines were stably transfected with a construct in which the EGFP (enhanced green fluorescent protein) cDNA was interrupted by the second intron of the beta-globin gene (IVS2-654). The ISV2 intron contains mutations which cause mis-splicing of EGFP and premature termination of EGFP which results in a nonfluorescent protein product. […] Expression of the transgene was driven by the CMV promoter. We concluded that a low molecular weight compound, which restored correct splicing of intron 2 would also generate functional EGFP protein, resulting in a fluorescent signal. Thus, the HeLa cells that express the EGFP-654 construct can be used for high throughput screening of a chemical library.
# EGFP-705 HeLa Cells as screen system.
# as §1, with “(IVS2-705).” for “(IVS2-654).”, “EGFP-705” for “EGFP-654”, “validation of splice site specificity of compounds identified in primary” for “high throughput”, “the ISV2 654 construct.” for “a chemical library.”
# NCGC Assay Protocol Summary:
# Confirmatory Screening. Freshly thawed HeLa EGFP-654 or EGFP-705 cells were seeded in 5 ul of optimem media (Invitrogen) containing 2 % fetal calf serum (Hyclone) and 1x penicillin/streptomycin (Invitrogen) at a concentration of 500 cells per well in 1536-well plates. Cells were incubated overnight at 37C in 5% CO2. The next day, cells were treated with DMSO, 500 nM antisense ISV2 654 (or 705) PNA control oligo, or library compound and allowed to grow at 37C in 5% CO2 for 2 days. The PNA oligo blocked the mutation site in the intron and allowed proper (wild type) splicing to occur, resulting in full length EGFP expression and also allowed for optimization of the assay parameters. Plates were read in the Acumen Explorer (TTP Labtech) using 488 nm laser excitation and 500-520 nm emission PMT filter in a 1 x 8 uM capture mode, and were read immediately after compound pinning (beta-globin-654-gfp-0hr), at 24 hours (beta-globin-654-gfp-24hr and beta-globin-705-gfp-24hr), and at 48 hours (beta-globin-654-gfp-48hr and beta-globin-705-gfp-48hr). Fluorescnet objects ranging in size from 5 to 250 uM were measured and the total peak GFP intensity for each well was used for data analysis. Cell death was measured by quantitating protease release by sick and dying cells using Promega's luminescent Cytotox-Glo reagent. Cells were treated with 2ul of Cytotox- Glo reagent incubated at room temperature for 5 minutes and read in the Viewlux plate reader with a 30 second integration time (beta-globin-654-protease-48hr and beta-globin-705-protease-48hr).
# Keywords: Thalassemia, beta-thalassemia, beta-globin, EGFP, ISV2 654, ISV2 705, SSO, PNA, antisense, splicing, MLSMR, MLSCN, NIH Roadmap, qHTS, NCGC
row,Structure (SMILES),Potency
1,Cn1cnc([N+](=O)[O-])c1Sc1ncnc2nc[nH]c12,2000 nM (active)
2,Nc1nc2n[nH]nc2c(=O)[nH]1,2510 nM (active)
3,Nc1nc(=S)c2ncn([C@H]3O[C@@H](CO)[C@@H](O)[C@@H]3O)c2[nH]1,1260 nM (active)
4,O=c1[nH]c(=O)n([C@@H]2O[C@H](CO)[C@@H](O)[C@H]2O)cc1F,3980 nM (active)
5,CCn1c(C)nc([N+](=O)[O-])c1Sc1ncnc2nc[nH]c12,2000 nM (active)
6,OCC1OC(n2cnc3c(=S)nc[nH]c32)C(O)C1O (stereo not drawn),1780 nM (active)
7,Nc1nc(=S)c2[nH]cnc2[nH]1,1120 nM (active)
8,S=C1NC=NC2N=CNC12 (stereo not drawn),1580 nM (active)

# — PubChem BioAssay AID1405 (National Center for Advancing Translational Sciences (NCATS), 2008)
